# HPGD block: qHTS Assay for Inhibitors of HPGD (15-Hydroxyprostaglandin Dehydrogenase); purified HPGD, NADH fluorescence kinetic, PGE2 substrate; Potency, µM, for inactives: top-dose activity change, negative = inhibition, most hits filed as inhibitors; 150,000 compounds, 4.3% hits; AID 894, 2007
# Target sequence (P15428 whole entry, looked up): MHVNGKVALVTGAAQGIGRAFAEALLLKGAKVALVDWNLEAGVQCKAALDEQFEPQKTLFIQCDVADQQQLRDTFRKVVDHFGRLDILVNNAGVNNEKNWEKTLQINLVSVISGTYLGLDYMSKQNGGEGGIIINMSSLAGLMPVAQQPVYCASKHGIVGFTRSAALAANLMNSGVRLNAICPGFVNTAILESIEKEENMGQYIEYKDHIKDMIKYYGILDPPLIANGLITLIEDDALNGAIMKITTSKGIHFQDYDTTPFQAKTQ
#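 20 nM HPGD preincubated 15 min at room temperature with compound in 50 mM Tris-HCl pH 8, 0.01% Tween 20. Started with 1 mM NAD+ and 30 uM prostaglandin E2; NADH fluorescence (360/450 nm) read 5 times over 30-s intervals, last minus first.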
# JMJD2E inh: qHTS Assay for Inhibitors of Human Jumonji Domain Containing 2E (JMJD2E) | Lysine-specific demethylase 4E (Homo sapiens), B2RXH2 | JMJD2E catalytic domain, FDH-coupled NADH fluorescence (FDH is formaldehyde dehydrogenase) | Potency, µM (highest dose often 57.1 µM), for the others: at the highest dose activity change, negative = inhibition, actives largely listed as inhibitors | 230,000 compounds, 1.6% hits | AID 2147, 2009;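 note: 0% = wells with enzyme and -100% = buffer wells without enzyme; nearly all actives have a fitted effect of over 50% in size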
# Target sequence (B2RXH2 1-337 limits assumed): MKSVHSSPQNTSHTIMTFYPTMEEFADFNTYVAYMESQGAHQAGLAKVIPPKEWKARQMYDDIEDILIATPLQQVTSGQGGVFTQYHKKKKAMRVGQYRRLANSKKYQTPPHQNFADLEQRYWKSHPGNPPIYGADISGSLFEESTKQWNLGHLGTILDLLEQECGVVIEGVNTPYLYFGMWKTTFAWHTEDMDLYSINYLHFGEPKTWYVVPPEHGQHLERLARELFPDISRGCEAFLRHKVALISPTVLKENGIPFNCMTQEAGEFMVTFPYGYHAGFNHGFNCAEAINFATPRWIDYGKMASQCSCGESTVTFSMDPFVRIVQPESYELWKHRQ
# Tau ThT inhib: qHTS for Inhibitors of Tau Fibril Formation, Thioflavin T Binding. 270,000 compounds, 2.1% hits. recombinant tau K18 P301L, heparin-induced fibrillization, ThT fluorescence. Microtubule-associated protein tau (Homo sapiens), P10636. Potency, µM (series often up to 57.4 µM), for the others: at the top dose activity, negative = inhibition, hits mostly inhibitors; active = well fitted curve in the direction sought with a large enough effect; inconclusive = small, poorly fitted or top-dose-only effect, or another doubt; inactive = no such curve, though single readings can be large; an effect the other way counts as inactive or inconclusive; note: nearly all actives have a fitted effect of over 55% in size
#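 K18 P301L tau (15 uM + 0.24 uM Alexa 594-tagged), heparin 20 uM, NaOAc pH 7, 6 h 37 C; ThT 30 uM, 1 h RT, ex 450/em 510 nm.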
# Tau fluor counter: Counterscreen qHTS for Inhibitors of Tau Fibril Formation, Fluorescence Polarization | tau K18 P301L Alexa594 fluorescence, heparin fibrillization | Potency, µM (doses to about 57.7 µM), without a hit: at the top dose activity change, negative = decrease | 280,000 compounds, 0.93% hits | AID 1463, 2008; active = well fitted curve in the direction sought with a large enough effect; inconclusive = small, poorly fitted or top-dose-only effect, or another doubt; inactive = no such curve, though single readings can be large; an effect the other way counts as inactive or inconclusive; note: nearly all actives have a fitted effect of over 55% in size
#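 Human tau K18 P301L (15 uM unlabeled, 0.24 uM Alexa 594-labeled) in 100 mM sodium acetate pH 7 with 20 uM heparin, 6 hr at 37 C. ThT 30 uM added, 1 hr ambient; Alexa 594 FP and total fluorescence read at 555/632 nm.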
# ALDH1A1 block: qHTS Assay for Inhibitors of Aldehyde Dehydrogenase 1 (ALDH1A1). Purified ALDH1A1, NADH fluorescence, propionaldehyde substrate. Potency, µM (highest dose often 75.3 µM), for the others: at the highest dose activity, negative = inhibition, usual class: inhibitors. 220,000 compounds, 7.3% hits. AID 1030, 2008;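 note: plate controls were no enzyme wells and a reference inhibitor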
# Tau FP inhib: qHTS for Inhibitors of Tau Fibril Formation, Fluorescence Polarization; AID 1468, 2008; Microtubule-associated protein tau (Homo sapiens), P10636; K18 P301L tau heparin fibrillization, Alexa594 FP, 6 h; Potency, µM (highest dose often 57.7 µM), for inactives: at the highest dose activity, negative = inhibition, usual class: inhibitors; 280,000 compounds, 0.39% hits; active = well fitted curve in the direction sought with a large enough effect; inconclusive = small, poorly fitted or top-dose-only effect, or another doubt; inactive = no such curve, though single readings can be large; an effect the other way counts as inactive or inconclusive; note: nearly all actives have a fitted effect of over 55% in size
#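 Compound effects on tau fibrillization are measured by Alexa 594 fluorescence polarization (ex 555, em 632 nm). K18 P301L tau is used at 15 uM with 0.24 uM labeled tracer, and 20 uM heparin induces aggregation over 6 hr at 37 C.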
# The depositor's hits bear a star; i = inactive; ? = inconclusive; nt = no result shown; [ ] = remark or other dose. Shown are actives, neighbours in structure and some others; about 9.9% of the full set was active somewhere. Unless noted, calls come from the whole dose curve; as a rule, active = well fitted inhibition curve with a large enough effect (not every such curve was filed as active); inconclusive = small, poorly fitted or top-dose-only effect, or another doubt; inactive = no such curve, though single readings can be large or run the other way. Unless noted, % is set by controls: 0 for no effect and ±100 for the full control effect; potency is the fitted concentration of half-maximal effect.
SMILES,HPGD block,JMJD2E inh,Tau ThT inhib,Tau fluor counter,ALDH1A1 block,Tau FP inhib
COc1ccc2[nH]c(O)c(N=NC(=O)Cc3cccs3)c2c1,nt,0%,16µM*,?,nt,14%
CN(Cc1ccccc1)S(=O)(=O)c1ccc(NC(=S)NC(=O)C(C)(C)C)cc1,-15%,6%,-17%,-18%,13µM*,-12%
CSc1ccccc1NC(=O)CSCc1ccc(C)cc1,16µM*,5%,-13%,-8%,-16%,-1%
CCOc1ccc(/C=C2\SC(=S)N(Nc3ccccc3)C2=O)cc1OC,-7%,-6%,?,-20%,3.2µM*,-8%
CCOc1ccc(OCC)c(NC(=O)c2csc3c2CCCC3)c1,nt,nt,-5%,-12%,nt,4%
COc1ccc(-c2ccc(/C=C3\C(=O)N(c4ccccc4)N=C3c3ccccc3)o2)c([N+](=O)[O-])c1,-11%,3%,?,?,2%,5%
Cc1ccc2nc3sc(C(=O)NCCCN(C)c4ccccc4)cc3cc2c1,nt,nt,?,?,nt,4%
COc1ccc(/C=C2\CCCC3C2=NC(=S)NC3c2ccc(OC)cc2)cc1 (centres undefined),?,?,-16%,-11%,8.9µM*,6%
Cc1cc(NC(=O)CSc2n[nH]c(N)n2)no1,nt,?,13%,12%,7%,4%
Cc1cc(C)cc(Oc2ccccc2/C=N\O)c1,22µM*,-8%,-11%,-27%,7%,?
COc1cc2c(cc1NC(=S)NC(=O)/C=C/c1ccco1)oc1ccccc12,-12%,-8%,?,-5%,0%,-8%
Cc1ccc(-c2nnc(SCC(=O)NCCC(C)C)nc2-c2ccc(C)cc2)cc1,nt,nt,-15%,-18%,nt,-1%
Cc1cc(C)cc(OCC(=O)Nc2cccc(-c3nc4ccccc4[nH]3)c2)c1,nt,nt,-14%,11µM*[quencher],nt,22µM*
Cc1ccc(CCNC(=O)c2ccc(CSCc3ccc(C)cc3)o2)cc1,nt,nt,?,-1%,nt,?
COc1ccc(CNC(=O)c2sc3nc[nH]c(=O)c3c2C)cc1,nt,nt,-10%,-7%,nt,-5%
C=CCn1c(O)c(N=NC(=O)C(O)c2ccccc2)c2ccccc21 (centres undefined),nt,-2%,-16%,-4%,nt,2%
COCCNC(=S)N(CCc1c(C)[nH]c2ccc(Cl)cc12)Cc1cccs1,nt,-7%,-17%,8.9µM*[quencher],?,9%
CC(C)CCSc1nc2c(c(=O)[nH]c(=O)n2C)n1CCCc1ccccc1,?,-4%,4%,-1%,1%,1%
O=[N+]([O-])c1ccccc1-c1ccc(C(=S)N2CCCCC2)o1,nt,-4%,?,?,22µM*,-12%
O=C(Nc1ccc(OC(F)(F)F)cc1)NC1COc2ccccc2C1 (centres undefined),nt,nt,-7%,-9%,nt,-10%
CCC(=O)Nc1ccc(S(=O)(=O)Nc2cc(C)on2)cc1,-1%,4%,0%,8%,16%,8%
O=C(Nc1cccc(F)c1)N1CCCC2(CCN(C(=O)c3ccco3)CC2)C1,-18%,nt,nt,nt,?,nt
CC1Cc2ccccc2N1C(=O)CN(C)S(=O)(=O)c1cccc2cccnc12 (centres undefined),-4%,-6%,-9%,-3%,-11%,8%
O=C1c2ccc([N+](=O)[O-])cc2NC(c2ccco2)N1/N=C/c1ccco1 (centres undefined),nt,-25%,13µM*,?,nt,10%
CCn1c(CSc2nc3ccccc3[nH]2)nc2cc(C(=O)O)ccc21,?,?,-4%,-1%,?,1%
SMILES,HPGD block,JMJD2E inh,Tau ThT inhib,Tau fluor counter,ALDH1A1 block,Tau FP inhib
COc1cccc(NC(=S)NCCN2CCOCC2)c1,-3%,-1%,2%,1%,13%,-12%
CCN1C/C(=C/c2ccc(OC)c(O)c2)C(=O)/C(=C/c2ccc(OC)c(O)c2)C1,nt,-6%,14µM*,-28%,1%,?
O=S(=O)(c1ccc2ccccc2c1)n1nc(-c2ccco2)nc1NCc1cccc(Cl)c1,nt,nt,6%,-17%,nt,?
CCCN1C(=O)c2cc(C(=O)O)ccc2C1O (centres undefined),-13%,?,-1%,1%,-11%,-14%
C=CCn1c(SCC(=O)c2ccccc2)nnc1-c1cc2ccccc2o1,14µM*,-5%,-1%,0%,?,6%
COCCNCCCCOc1ccc(C)cc1[N+](=O)[O-],-8%,5%,4%,6%,2.8µM*,10%
NCC1O[C@@H](OC2C(N)CC(N)C(O)C2O[C@@H]2OC(CO)C(O)C2O)C(N)C(O)C1O (some centres undefined),-4%,9%,-7%,-16%,6%,-3%
CSC1=NC(C)(C)C=C(/C=C/c2ccc(Cl)cc2Cl)N1,nt,-7%,?,-22%,-13%,-3%
Nn1c(SCc2cccc3ccccc23)nnc1-c1ccco1,14µM*,5%,?,-12%,-8%,-10%
COc1ccccc1-c1nnc2sc(-c3cnccn3)nn12,25µM*,-7%,-16%,0%,?,2%
COCCCNC(=O)/C(C#N)=C1\N=C(NC(=O)c2cccs2)c2ccccc21,nt,2%,?,?,4µM*,?
CSc1cccc(Nc2cc(C(=O)NCCCN(Cc3ccccc3)C(C)C)c3ccccc3n2)c1,nt,nt,?,3.5µM*[quencher],nt,?
CC(=O)N1CCN(c2ccc(NC(=O)c3ccc(C)cc3)cc2)CC1,?,2%,?,-17%,?,-1%
COc1ccc(-c2ccc(/C=C3/C(=N)N4C(C)=CSC4=NC3=O)o2)c([N+](=O)[O-])c1,-24%,-3%,2.2µM*,?,0%,-10%
